This passage reports Potency results from PubChem BioAssay (Tox21).

Inconclusive results are not listed. Entries that show only a call come without a potency. Active and inactive are the calls of the source. The call rests on the fitted dose curve.

The test addresses Acetylcholinesterase (Homo sapiens) (UniProt P22303). Description: Acetylcholinesterase (AChE) small molecule antagonists: colormetric cell-based qHTS assay (AID 1347395). Further: nearly all actives have a fitted effect of over 30% in size. A digest of the protocol:
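Neuroblastoma line SH-SY5Y supplied the enzyme; cells were preincubated with compound for 30 min at 37 C and 5% CO2. Acetylthiocholine with DTNB was then added for 90 min at 37 C, and thiocholine was measured by colour.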
For orientation: Quantitative high-throughput screening tests each substance at several concentrations.

Chain of Acetylcholinesterase (Homo sapiens) (P22303 whole entry, looked up): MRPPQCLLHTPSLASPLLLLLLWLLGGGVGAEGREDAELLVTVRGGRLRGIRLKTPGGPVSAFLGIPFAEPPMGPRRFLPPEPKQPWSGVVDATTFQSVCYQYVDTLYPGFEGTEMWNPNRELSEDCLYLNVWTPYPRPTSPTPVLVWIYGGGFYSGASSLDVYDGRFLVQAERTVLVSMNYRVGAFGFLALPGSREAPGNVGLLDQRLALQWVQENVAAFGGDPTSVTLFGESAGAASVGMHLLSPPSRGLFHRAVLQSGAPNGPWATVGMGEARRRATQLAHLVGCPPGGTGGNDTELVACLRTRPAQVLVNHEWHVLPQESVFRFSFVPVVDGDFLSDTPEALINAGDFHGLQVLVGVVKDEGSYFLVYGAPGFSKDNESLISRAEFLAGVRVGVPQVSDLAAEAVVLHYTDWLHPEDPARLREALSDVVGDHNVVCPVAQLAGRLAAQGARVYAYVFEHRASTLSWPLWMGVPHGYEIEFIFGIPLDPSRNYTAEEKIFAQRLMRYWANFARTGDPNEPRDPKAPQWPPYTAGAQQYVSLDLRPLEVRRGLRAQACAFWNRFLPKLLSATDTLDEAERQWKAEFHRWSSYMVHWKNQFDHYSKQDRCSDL

As for `C=CCNCC=C`, the Potency result was “inactive”.
